Screening data deposited in PubChem by National Center for Advancing Translational Sciences (NCATS).
Shown are actives, neighbours in structure and some others; about 21% of the full set was active somewhere.
Shiga toxin inh = A qHTS for Small Molecule Inhibitors of Shiga Toxin; 290,000 tested, 9.2% active; Vero cells, Shiga toxin protein synthesis inhibition reporter; AID 2315, 2010; inhibition, % at 38.7 µM; in the data active means inhibition mostly above about 28%, no sharp cut-off; inactive means mostly below about 43%
NS1 inh = qHTS Assay for Inhibitors of Influenza NS1 Protein Function; Potency, µM (top dose mostly 46.1 µM); 270,000 tested, 0.4% active; AID 2326, 2010; calls by dose curve; further: actives are rising curves; nearly all actives have a fitted effect of over 50% in size
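OD600 was taken as the measure of yeast growth restored by compound in an NS1-expressing S. cerevisiae strain. Cells had been washed out of glucose medium and diluted 1:100 into galactose -URA medium, pH 6.0.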
Pf growth 48h = Primary qHTS for delayed death inhibitors of the malarial parasite plastid, 48 hour incubation. P. falciparum luciferase growth in erythrocytes, 48 h. Potency, µM (titrated, usually from 28.7 µM), actives largely listed as inhibitors. 310,000 tested, 5.9% active
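Parasite viability was followed by luminescence of a genomically integrated firefly luciferase. Cultures held 0.1% parasitemia at 2% hematocrit (final), incubated under 5% CO2 at 37 C.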
Pf growth 96h = Primary qHTS for delayed death inhibitors of the malarial parasite plastid, 96 hour incubation. 320,000 tested, 6.9% active. AID 504834, 2011. Potency, µM (top dose mostly 28.7 µM), hits mostly inhibitors. P. falciparum luciferase reporter growth, 96 h
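Cell-based qHTS: luciferase-tagged P. falciparum in erythrocytes (2% hematocrit, 0.05% parasitemia final) incubated with compounds for 96 hours, 37 C, 5% CO2; luciferase detection reagent then added and luminescence measured.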
CHX counter = Cycloheximide Counterscreen for Small Molecule Inhibitors of Shiga Toxin | cell reporter, cycloheximide protein synthesis inhibition counterscreen | max response, % | 300,000 tested, 12% active | AID 2314, 2010; in the data active means max response mostly above about 13%, no sharp cut-off; inactive means mostly below about 14%; further: read at 38.3 µM for the half of the compounds with a filed dose
Hits are given with their value; . = inactive; ? = inconclusive; / = no result given; [ ] = remark or other dose. Unless noted, the call rests on the fitted dose curve; in most records, active means well fitted inhibition curve with a large enough effect; inconclusive means small, poorly fitted or top-dose-only effect, or another doubt; inactive means no such curve, though single readings can be large or run the other way.

SMILES	Shiga toxin inh	NS1 inh	Pf growth 48h	Pf growth 96h	CHX counter
O=C(Nc1ccc(Br)cc1)Nc1ccccc1Cl	103	.	.	.	68
Cc1ccc(-n2ncc3c(=O)n(CC(N)=O)cnc32)cc1	.	.	.	.	.
COc1ccccc1NC(=O)C(C)OC(=O)CC1CCCCC1 (centres undefined)	/	/	13µM	?	/
NS(=O)(=O)c1ccc(NC(=O)CSc2nnc(NC3CC3)s2)cc1	/	/	.	.	/
CC(C)(C)NC(=O)c1cc(C(C)(C)C)c(O)c(C(C)(C)C)c1	.	.	?	9.3µM	.
COc1cc(OC)c(C2=NOC(C(=O)O)C2)cc1Cl (centres undefined)	.	.	.	.	.
CC(C)C[C@@H]1NC(=O)N(CCCn2ccnc2)C1=O	.	.	.	.	.
CN1CCN(C(=O)/C(=C/c2cn(S(=O)(=O)N(C)C)c3ccccc23)NC(=O)c2ccccc2)CC1	.	.	?	12µM	.
CC(C)CNS(=O)(=O)c1ccc(CCC(=O)Nc2cc(Cl)ccc2Oc2ccccc2)cc1	.	.	/	4.1µM	.
CN(CCO)c1cc(NCCCN2CCC(Cc3ccccc3)CC2)c2nonc2c1[N+](=O)[O-]	.	/	10µM	.	.
N#Cc1ccccc1NC(=O)CN1CCOCC1	.	.	.	11.7µM	.
C1CNC(C23CC4CC(CC(C4)C2)C3)=N1	56.5	/	.	.	.
CCn1c(SCC(=O)NNC(=O)c2ccc(OC)cc2)nnc1-c1ccco1	.	.	.	.	.
COc1ccc(/C=N/N2CCN(C)CC2)c(OC)c1OC	.	/	.	.	.
CCN(CC(=O)NC(C)(C)C)C(=O)c1ccc(Br)cc1	.	/	.	.	.
CCn1nc(C)c(Br)c1-c1nc(CS(=O)(=O)c2ccsc2)no1	.	.	.	.	28
O=C(CSc1nnc(-c2ccccc2)o1)N1CCc2ccccc2C1	.	.	.	.	.
CC(=O)c1cccc(NC(=O)c2ccc(NS(=O)(=O)c3c(C)noc3C)cc2)c1	.	.	.	.	.
COc1ccc(-c2c(C)nn3c(N4CCC5(CC4)OCCO5)cc(C)nc23)cc1OC	.	.	12µM	.	.
CC(C)(C)c1ccc(S(=O)(=O)NCC(=O)N2CCN(Cc3ccccc3)CC2)cc1	.	.	.	.	.
COc1ccc(C(=O)NCC2CCCO2)cc1 (centres undefined)	54	.	.	.	36
CC1(C)CC(=O)C=C(NNC(=O)C2CCCCC2)C1	.	.	.	.	.
CCN(c1ccccc1)S(=O)(=O)c1ccc(C(=O)Nc2ccccn2)cc1	/	/	?	.	/
Brc1ccc(N=NNc2ccccc2)cc1	92.3	.	.	.	35.2
Cc1oc(C(=O)O)cc1CSCc1ccoc1C(=O)O	.	.	.	?	.
SMILES	Shiga toxin inh	NS1 inh	Pf growth 48h	Pf growth 96h	CHX counter
O=C(O)c1cccc(NC(=S)NC(=O)C(c2ccccc2)c2ccccc2)c1	.	.	?	.	.
CCCCc1cc(=O)oc2cc(C)cc(OCC(=O)N3CCC(C(=O)O)CC3)c12	.	.	.	?	.
CSc1cccc(NS(=O)(=O)c2ccc(-c3coc(C)n3)cc2)c1	.	.	.	4.7µM	.
CCC(C)NC(=O)CSc1n[nH]c(-c2cc(Cl)ccc2OC)n1 (centres undefined)	.	/	.	.	.
CC(=O)Oc1ccc(C(=O)NCc2ccc3c(c2)OCO3)cc1	.	.	.	.	.
CCn1ncc(CNC(=O)C2(C)CC2(Cl)Cl)c1C (centres undefined)	.	.	.	.	.
Cc1ccc(S(=O)(=O)N2CCOCC2)cc1C(=O)N1c2ccccc2Sc2ccccc21	.	.	?	/	.
Cc1cc(C)c(NC(=O)c2ccccc2CCc2ccccc2)c(C)c1	.	.	?	?	.
CCOc1ccc(-n2nc(C(=O)N3CCOCC3)c3ccccc3c2=O)cc1	/	.	/	/	/
CCOC(=O)c1c(C)n(C)c2c(C)cc(O)c(OC(C)=O)c12	.	.	.	/	.
COc1ccc(OC)c(CCNC(=O)CC2Oc3ccc(C)cc3NC2=O)c1 (centres undefined)	.	.	/	10µM	.
CCCCCCCNC(=O)C1(CC2CC(c3cccc(Br)c3)=NO2)CCN(C(=O)c2ccccc2)CC1 (centres undefined)	/	/	13.1µM	?	/
CCOc1nc(NCCO)nc(NCCC2=CCCCC2)n1	.	.	?	8.3µM	.
Cc1nc(SCc2ccccc2)nc2c1CCC2	85	.	.	.	58
CCCCOc1ccc(CSCCN)cc1Cl	73	.	.	.	23
CCN(CC)C(C(=O)Nc1ccc(C(C)C)cc1)c1ccc2c(c1)OCO2 (centres undefined)	.	.	8.3µM	.	.
CCN1CCN(C(=O)c2cc(COc3ccc(C(C)=O)cc3OC)on2)CC1	75	.	.	.	43
COc1ccc(O[C@H]2C=C[C@@H](c3ccccc3)O[C@@H]2CO/N=C(\C)CCN2CCCCc3nc(C)c(C)cc32)cc1	.	.	1.7µM	?	.
O=C(Nc1ncc(Cc2cccc(Cl)c2)s1)c1ccc([N+](=O)[O-])cc1	.	.	?	13µM	.
COc1ccc(OCc2cc(C(=O)N3CCCC(OC)C3)no2)c2ccccc12 (centres undefined)	92.4	.	?	.	50.4
O=C(NN=C1CCN(Cc2ccccc2)CC1)c1ccccc1O	35	/	.	.	22
Cc1ccccc1Nc1ccc2nonc2c1[N+](=O)[O-]	.	.	.	6.57µM	.
c1ccc(-n2ncc3c(NCCCN4CCOCC4)ncnc32)cc1	148	.	.	?	34
CCc1nc(OCCN(CC)CC)c2oc3ccccc3c2n1	.	.	.	.	27
COc1ccc(-c2nnc3c4ccccc4c(C)nn23)cc1S(=O)(=O)N1CCN(CCO)CC1	.	.	4.65µM	2.62µM	.
SMILES	Shiga toxin inh	NS1 inh	Pf growth 48h	Pf growth 96h	CHX counter
CC(OC(=O)CNC(=O)c1ccc2ccccc2c1)C(=O)NC1CCCCC1C (centres undefined)	.	.	.	.	.
CC(C)(C)NNC(=S)Nc1cccc(C(F)(F)F)c1	.	.	.	?	.
COc1cccc2cc(C(=O)N3CCN(C(=O)c4ccco4)CC3)c(=O)oc12	.	.	.	/	.
CCn1cc(C(=O)NCC(C)C)c(=O)c2cc(F)c(N3CCN(C(=O)c4ccco4)CC3)cc21	.	.	4.1µM	.	.
CC(=C/c1ccccc1)/C=N/NC(=O)c1cccs1	78	.	.	.	36
CC(C)C(=O)Nc1c(-c2ccccc2F)c(=O)c2ccccc2n1C	.	.	.	.	.
CC(C)C(NS(=O)(=O)c1cccs1)C(=O)NCc1ccccc1 (centres undefined)	.	.	.	.	.
COCCN(C(=O)CN1CCN(S(=O)(=O)c2ccc(F)cc2)CC1)c1c(N)n(Cc2ccccc2)c(=O)[nH]c1=O	.	.	.	.	.
